PubChem BioAssay AID1159580 (chemical genetic matrix, 2015)
The campaign covered roughly 5,500 compounds. About 2,000 (36%) were called active. Inconclusive results (about 18%) are left out. Rule as the data show it: active = normalized growth mostly below about 0.91 (no sharp cut-off); inconclusive = no clear call, values can overlap the other calls; inactive = mostly above about 0.92. Some of the results follow.

Assay: chemical genetic growth profiling, strain panel (AID 1159580);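 also: tested at 20 µM; growth read once vehicle control cultures reached saturation at 30 °C; 1 = growth at the plate median or of vehicle wells; lower values mean less growth of the strain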
Settings: S. cerevisiae deletion strains, growth OD

Measured: normalized growth

CC12CCCCC1(Br)[N+](=O)N2[O-] (configuration not stated)
active: locus YAL026C, strain drs2, stronger effect = lower value 0.899 | locus YER155C, strain BEM2 (second series), stronger effect = lower value 0.853 | locus YLR262C, strain YPT6 (second series), stronger effect = lower value 0.815
inactive: locus YAL021C, strain ccr4, stronger effect = lower value 0.951 | locus YAL030W, strain snc1, stronger effect = lower value 0.997 | locus YBL061C, strain skt5, stronger effect = lower value 0.978 | locus YBR009C, strain hhf1, stronger effect = lower value 0.939 | locus YBR023C, strain chs3, stronger effect = lower value 0.976 | locus YBR171W, strain sec66, stronger effect = lower value 0.964 | locus YBR231C, strain swc5, stronger effect = lower value 0.992 | locus YBR279W, strain paf1, stronger effect = lower value 0.972 | locus YCL011C, strain gbp2, stronger effect = lower value 0.943 | locus YCL016C, strain dcc1, stronger effect = lower value 0.951 | locus YCL069W, strain vba3, stronger effect = lower value 0.986 | locus YCR088W, strain abp1, stronger effect = lower value 0.983 | locus YDL005C, strain med2, stronger effect = lower value 0.969 | locus YDL040C, strain nat1, stronger effect = lower value 0.991 | locus YDR001C, strain nth1, stronger effect = lower value 1.01 | locus YDR069C, strain doa4, stronger effect = lower value 0.91 | locus YDR137W, strain rgp1, stronger effect = lower value 0.857 | locus YDR159W, strain sac3, stronger effect = lower value 0.995 | locus YDR195W, strain ref2 1.01 | locus YDR297W, strain sur2, stronger effect = lower value 1 | locus YDR334W, strain swr1, stronger effect = lower value 0.984 | locus YDR335W, strain msn5, stronger effect = lower value 0.974 | locus YDR392W, strain spt3, stronger effect = lower value 0.948 | locus YEL003W, strain gim4, stronger effect = lower value 0.994 | locus YEL037C, strain rad23, stronger effect = lower value 0.998 | locus YEL061C, strain CIN8 (second series), stronger effect = lower value 0.993 | locus YER015W, strain faa2, stronger effect = lower value 0.993 | locus YER016W, strain bim1, stronger effect = lower value 0.999 | locus YER111C, strain swi4, stronger effect = lower value 0.967 | locus YFR010W, strain ubp6, stronger effect = lower value 0.922 | locus YGL167C, strain pmr1, stronger effect = lower value 0.993 | locus YGL173C, strain kem1, stronger effect = lower value 0.953 | locus YGL227W, strain vid30, stronger effect = lower value 0.992 | locus YGL240W, strain doc1, stronger effect = lower value 0.992 | locus YGL253W, strain hxk2, stronger effect = lower value 0.989 | locus YHR013C, strain ard1, stronger effect = lower value 0.919 | locus YHR027C, strain rpn1, stronger effect = lower value 0.966 | locus YHR142W, strain chs7, stronger effect = lower value 0.942 | locus YJL092W, strain hpr5, stronger effect = lower value 0.989 | locus YJL095W, strain BCK1 (second series), stronger effect = lower value 0.993 | locus YJL115W, strain asf1, stronger effect = lower value 0.987 | locus YJL129C, strain trk1, stronger effect = lower value 0.997 | locus YJL154C, strain vps35, stronger effect = lower value 0.997 | locus YJL164C, strain tpk1, stronger effect = lower value 0.951 | locus YJL166W, strain qcr8, stronger effect = lower value 0.961 | locus YJL187C, strain SWE1, stronger effect = lower value 0.986 | locus YKL160W, strain elf1, stronger effect = lower value 0.944 | locus YKR026C, strain gcn3, stronger effect = lower value 0.985 | locus YKR091W, strain srl3, stronger effect = lower value 0.989 | locus YLL001W, strain dnm1, stronger effect = lower value 0.967 | locus YLL026W, stronger effect = lower value 0.991 | locus YLL041C, strain sdh2, stronger effect = lower value 0.999 | locus YLR027C, strain aat2, stronger effect = lower value 0.954 | locus YLR221C, strain rsa3, stronger effect = lower value 0.927 | locus YLR258W, strain gsy2, stronger effect = lower value 0.967 | locus YLR320W, strain mms22, stronger effect = lower value 0.954 | locus YLR342W, strain FKS1, stronger effect = lower value 0.946 | locus YLR357W, strain rsc2, stronger effect = lower value 0.914 | locus YLR370C, strain arc18, stronger effect = lower value 0.966 | locus YLR384C, strain iki3, stronger effect = lower value 0.984 | locus YML120C, strain ndi1, stronger effect = lower value 1 | locus YMR058W, strain fet3, stronger effect = lower value 0.951 | locus YMR125W, strain sto1, stronger effect = lower value 1.02 | locus YMR129W, stronger effect = lower value 0.98 | locus YMR205C, strain PFK2, stronger effect = lower value 0.995 | locus YMR231W, strain pep5, stronger effect = lower value 0.997 | locus YNL071W, strain lat1, stronger effect = lower value 0.946 | locus YNL209W, strain ssb2, stronger effect = lower value 0.963 | locus YNL248C, strain rpa49, stronger effect = lower value 0.954 | locus YNL322C, strain KRE1 (second series), stronger effect = lower value 0.979 | locus YNR049C, strain mso1, stronger effect = lower value 0.999 | locus YOR001W, strain rrp6, stronger effect = lower value 0.958 | locus YOR070C, strain gyp1, stronger effect = lower value 0.994 | locus YOR080W, strain dia2, stronger effect = lower value 1 | locus YOR083W, strain WHI5, stronger effect = lower value 0.895 | locus YOR106W, strain vam3, stronger effect = lower value 0.884 | locus YOR265W, strain rbl2, stronger effect = lower value 0.991 | locus YOR270C, strain vph1, stronger effect = lower value 0.81 | locus YOR290C, strain snf2, stronger effect = lower value 0.976 | locus YPL051W, strain arl3, stronger effect = lower value 0.936 | locus YPL078C, strain atp4, stronger effect = lower value 0.967 | locus YPL106C, strain sse1, stronger effect = lower value 0.941 | locus YPL240C, strain hsp82, stronger effect = lower value 0.978

FC(F)(F)c1cc(NC(=S)SCCSC(=S)Nc2cc(C(F)(F)F)cc(C(F)(F)F)c2)cc(C(F)(F)F)c1
inactive: locus YAR019C, strain CDC15, stronger effect = lower value 0.993 | locus YBL105C, strain PKC1, stronger effect = lower value 0.989 | locus YBR135W, strain CKS1, stronger effect = lower value 1 | locus YBR136W, strain MEC1, stronger effect = lower value 0.986 | locus YBR160W, strain CDC28, stronger effect = lower value 0.997 | locus YDL017W, strain CDC7, stronger effect = lower value 0.991 | locus YDL028C, strain MPS1, stronger effect = lower value 0.991 | locus YDL101C, strain DUN1, stronger effect = lower value 1 | locus YDL108W, strain KIN28, stronger effect = lower value 0.99 | locus YDL132W, strain cdc53, stronger effect = lower value 0.988 | locus YDL214C, strain PRR2, stronger effect = lower value 0.889 | locus YDR052C, strain DBF4, stronger effect = lower value 1 | locus YDR054C, strain cdc34, stronger effect = lower value 0.994 | locus YDR226W, strain ADK1, stronger effect = lower value 0.994 | locus YDR477W, strain SNF1, stronger effect = lower value 0.951 | locus YER123W, strain YCK3, stronger effect = lower value 0.949 | locus YER133W, strain GLC7, stronger effect = lower value 0.911 | locus YFL009W, strain cdc4, stronger effect = lower value 1 | locus YFL029C, strain CAK1, stronger effect = lower value 0.994 | locus YFR003C, strain YPI1, stronger effect = lower value 0.993 | locus YFR019W, strain FAB1, stronger effect = lower value 1.01 | locus YFR028C, strain CDC14, stronger effect = lower value 0.993 | locus YGR040W, strain KSS1, stronger effect = lower value 0.951 | locus YGR052W, strain FMP48, stronger effect = lower value 1.04 | locus YGR092W, strain DBF2, stronger effect = lower value 0.993 | locus YHR030C, strain SLT2, stronger effect = lower value 0.984 | locus YHR079C, strain IRE1, stronger effect = lower value 1.04 | locus YHR082C, strain KSP1, stronger effect = lower value 1.03 | locus YHR205W, strain SCH9, stronger effect = lower value 0.983 | locus YIL147C, strain SLN1, stronger effect = lower value 0.97 | locus YJL095W, strain BCK1, stronger effect = lower value 1.08 | locus YJL128C, strain PBS2, stronger effect = lower value 0.954 | locus YJL157C, strain FAR1, stronger effect = lower value 0.884 | locus YJR016C, strain ILV3, stronger effect = lower value 0.995 | locus YJR066W, strain TOR1 (second series), stronger effect = lower value 0.94 | locus YJR066W, strain TOR1, stronger effect = lower value 1.09 | locus YKL048C, strain ELM1, stronger effect = lower value 0.971 | locus YKL067W, strain YNK1, stronger effect = lower value 0.862 | locus YKL101W, strain HSL1, stronger effect = lower value 0.968 | locus YKL193C, strain SDS22, stronger effect = lower value 0.992 | locus YKL203C, strain TOR2, stronger effect = lower value 1.06 | locus YLR113W, strain HOG1, stronger effect = lower value 0.869 | locus YLR133W, strain CKI1, stronger effect = lower value 0.972 | locus YLR403W, strain SFP1, stronger effect = lower value 0.982 | locus YML070W, strain DAK1, stronger effect = lower value 0.908 | locus YMR001C, strain CDC5, stronger effect = lower value 0.997 | locus YMR205C, strain PFK2 (second series), stronger effect = lower value 0.988 | locus YMR277W, strain FCP1, stronger effect = lower value 0.986 | locus YNL006W, strain LST8, stronger effect = lower value 0.996 | locus YNL020C, strain ARK1, stronger effect = lower value 0.973 | locus YNL161W, strain CBK1, stronger effect = lower value 0.998 | locus YNL183C, strain NPR1, stronger effect = lower value 1.03 | locus YNL207W, strain RIO2, stronger effect = lower value 0.987 | locus YNL222W, strain SSU72, stronger effect = lower value 0.989 | locus YNL307C, strain MCK1 (second series), stronger effect = lower value 0.984 | locus YOL078W, strain AVO1, stronger effect = lower value 0.992 | locus YOL136C, strain PFK27, stronger effect = lower value 0.933 | locus YOR061W, strain CKA2, stronger effect = lower value 0.994 | locus YOR119C, strain RIO1, stronger effect = lower value 1.02 | locus YOR231W, strain MKK1, stronger effect = lower value 1.03 | locus YOR329C, strain SCD5, stronger effect = lower value 0.996 | locus YPL031C, strain PHO85, stronger effect = lower value 0.963 | locus YPL153C, strain RAD53, stronger effect = lower value 0.946 | locus YPL204W, strain HRR25, stronger effect = lower value 0.932 | locus YPL209C, strain IPL1, stronger effect = lower value 0.992 | locus YPL256C, strain CLN2, stronger effect = lower value 0.926 | locus YPR025C, strain CCL1, stronger effect = lower value 0.999 | locus YPR106W, strain ISR1, stronger effect = lower value 0.998 | locus YPR111W, strain DBF20, stronger effect = lower value 0.988 | strain NNK1, stronger effect = lower value 0.986 | strain TSCII, stronger effect = lower value 0.993
